# Reference: PubChem BioAssay AID602455 (Southern Research Specialized Biocontainment Screening …, 2012)
# Results with a measured potency or affinity are listed apart. Values without a mark were called inactive. The rule behind the calls is not given here.
# Test: CPE inhibition in VEEV TC 83 infected cells, confirmatory screen (AID 602455)
# Details: series mostly up to 50 µM; inhibition: at the top concentration
row,Structure (SMILES),inhibition [%]
1,O=C(Nc1nc2c(s1)CCCC2)c1cccs1,-13.8
2,O=C(Cc1cccs1)Nc1nc2ccccc2s1,-7.05
3,O=C(Cc1cccs1)Nc1nccs1,-0.05
